PubChem BioAssay (Tox21)
Values joined by “and” are separate entries in the source; they are usually repeats but may differ in a detail not shown here. Equal values may be shown once. Inconclusive results are not listed. Where a call stands in place of a potency, no number is given. The source holds several records for some structures; these can differ, active in one and inactive in another. Active and inactive are the calls of the source. The call rests on the fitted dose curve; in most records, active means well fitted inhibition curve with a large enough effect in the signal ratio in the repeat runs; inconclusive means weak or mixed curves, or effect the other way; inactive means flat fitted curve, though single readings scatter; the % refers to the signal ratio.

assay: qHTS assay for small molecule disruptors of the mitochondrial membrane potential (AID 720635); conditions: HepG2 mitochondrial membrane potential, Mito-MPS dye ratio; series mostly up to 83.2 µM
Excerpt: U.S. Tox21 Program National Center for Advancing Translational Sciences [NCATS] NIH Chemical Genomics Center [NCGC] U.S. Environmental Protection Agency [EPA] National Institutes of Environmental Health Sciences [NIEHS] National Toxicology Program [NTP] U.S. Food and Drug Administration [FDA] Tox21 Assay Overview: Mitochondrial membrane potential (MMP), one of the parameters for mitochondrial function, is generated by mitochondrial electron transport chain that creates an electrochemical gradient by a series of redox reactions. This gradient drives the synthesis of ATP, a crucial molecule for various cellular processes. Measuring MMP in living cells is commonly used to assess the effect of chemicals on mitochondrial function. […] The dye accumulates in the mitochondria of healthy cells as aggregates, with red fluorescence. The mitochondrial potential collapses and the dye can no longer accumulate in the mitochondria and remains in the cytoplasm in monomers, with green fluorescence.
Tox21 Assay Protocol Summary: 2,000 HepG2 cells in 5 uL/well were dispensed into black, clear-bottom 1536-well plates using a Multidrop Combi (Thermo Scientific) dispenser. The assay plates were incubated overnight at 37C to allow cells to attach to the wells, followed by the transfer of 23 nL compound or DMSO vehicle by a pin tool (Kalypsys). The plates were incubated for 1 hr at 37C and 5% CO2, followed by the addition of 5 uL of 2X Mito-MPS dye (BD Biosciences) into each well using Flying Reagent Dispenser (Aurora Discovery) and then following 30 min incubation at 37C. Fluorescence intensity (490nm excitation and 535nm emission for monomers; and 540nm excitation and 590nm emissions for aggregates) was measured using an Envision plate reader.
Potency means the concentration at half of the fitted maximal effect.

Structure (SMILES) | Potency
CCCOC(=O)c1ccccc1O | inactive
C=CC1=C(C(=O)O)N2C(=O)[C@@H](NC(=O)/C(=N/OCC(=O)O)c3csc(N)n3)[C@H]2SC1 (stereo in doubt) | inactive
Cc1c(N)nc([C@H](CC(N)=O)NC[C@H](N)C(N)=O)nc1C(=O)N[C@H](C(=O)N[C@H](C)[C@@H](O)[C@H](C)C(=O)N[C@H](C(=O)NCCc1nc(-c2nc(C(=O)NCCCCN=C(N)N)cs2)cs1)[C@@H](C)O)[C@@H](O[C@@H]1O[C@@H](CO)[C@@H](O)[C@H](O)[C@@H]1O[C@H]1O[C@H](CO)[C@@H](O)[C@H](OC(N)=O)[C@@H]1O)c1cnc[nH]1 | inactive
Cc1cn([C@H]2C[C@H](O)[C@@H](CO)O2)c(=O)[nH]c1=O | inactive
Cc1cc(C(=O)NCCc2ccc(S(=O)(=O)NC(=O)NN3CCCCCC3)cc2)no1 | inactive
c1ccc2c(c1)OCC(CN1CCCCC1)O2 (stereo not given) | inactive
C[C@@H]1O[C@@H]1P(=O)(O)O | inactive
NCCCC(=O)O | inactive
NCCO/C=C/[C@H](N)C(=O)O | inactive
CCCC(=O)c1cc(O)c(O)cc1O | 5.45 µM (active)
CCCC(CCC)C(=O)OC1C[C@H]2CC[C@@H](C1)[N+]2(C)C (stereo not given in full) | inactive
NCc1cccc(C2CCN(C(=O)c3ccc(C#Cc4ccccc4F)o3)CC2)c1 | inactive
NC(=O)c1cc[n+](CC2=C(C(=O)O)N3C(=O)[C@@H](NC(=O)C(c4ccccc4)S(=O)(=O)[O-])[C@H]3SC2)cc1 (stereo not given in full) | inactive
NC(=O)[C@H]1O[C@@H](O)[C@H](O)[C@@H](O)[C@@H]1O | inactive
CN=C(N)NCCC[C@H](N)C(=O)O | inactive
O=C(O)[C@@H]1C[C@H](CP(=O)(O)O)CCN1 | inactive
O=C(Nc1ccccc1)c1cc(Cl)ccc1O | 0.386 µM (active)
O=C(Cn1cnnn1)N[C@@H]1C(=O)N2C(C(=O)O)=C(CSc3nncs3)CS[C@H]12 | inactive
CCCCCCCCOC(=O)c1cc(O)c(O)c(O)c1 | 6.11 µM (active)
O=C(O)c1cc(O)c2c(c1)[C@H]([C@H]1c3cc(C(=O)O)cc(O)c3C(=O)c3c(O[C@@H]4O[C@H](CO)[C@@H](O)[C@H](O)[C@H]4O)cccc31)c1cccc(O[C@@H]3O[C@H](CO)[C@@H](O)[C@H](O)[C@H]3O)c1C2=O | inactive

Structure (SMILES) | Potency
O=C(O)c1cc(=O)c2c3nc4ccccc4oc-3cc(=O)c2[nH]1 | 21.1 µM (active)
O=C(O)c1ccc(NC2OC[C@@H](O)[C@H](O)[C@H]2O)cc1 (stereo not given in full) | inactive
O=C(O)COc1ccc(C(=O)c2cccs2)c(Cl)c1Cl | inactive
CCC(NC(C)C)C(O)c1ccc(O)c(O)c1 (stereo not given) | inactive
NC(=O)C1c2ccccc2CCc2ccccc21 | inactive
CCC(O)c1ccccc1 (stereo not given) | inactive
COc1ccc(/C=C/C(=O)O)cc1 | inactive
CC(=NCc1ccccc1)c1ccccc1O | inactive
CC1=C(/C=C/C(C)=C/C=C/C(C)=C\C(=O)O)C(C)(C)CCC1 | 61.3 µM (active)
CCCn1c(=O)[nH]c(=O)c2[nH]cnc21 | inactive
NC[C@H]1O[C@H](O[C@H]2[C@H](O)[C@@H](O[C@H]3O[C@H](CO)[C@@H](O)[C@H](N)[C@H]3O)[C@H](N)C[C@@H]2N)[C@H](N)C[C@@H]1O | inactive
CC(C)=CCC/C(C)=C/CC/C(C)=C/CC/C(C)=C/CC1=C(C)C(=O)c2ccccc2C1=O | inactive and 13.3 µM (active)
Cc1c(O)c(=O)ccn1C | inactive
CN1C(=O)C[C@@H](C(=O)N[C@@H](Cc2cnc[nH]2)C(=O)N2CCC[C@H]2C(N)=O)NC1=O | inactive
C/C=C/C1=C(C(=O)O)N2C(=O)[C@@H](NC(=O)[C@H](N)c3ccc(O)cc3)[C@H]2SC1 | inactive
O=C(O)COc1ccccc1/C=N/NC(=O)c1ccncc1 | inactive
NCC[C@H](O)C(=O)N[C@@H]1C[C@H](N)[C@@H](O[C@H]2O[C@H](CN)CC[C@H]2N)[C@H](O)[C@H]1O[C@H]1O[C@H](CO)[C@@H](O)[C@H](N)[C@H]1O | inactive
CC1(C)S[C@@H]2[C@H](NC(=O)[C@H](N)c3ccc(O)cc3)C(=O)N2[C@H]1C(=O)O | inactive
CC(C)CCC[C@@H](C)[C@H]1CC[C@H]2[C@@H]3CC[C@@H]4C[C@H](O)CC[C@]4(C)[C@H]3CC[C@]12C | inactive
CCCCCCCCCC(=O)NO | inactive
